mHTT CaM bind = mHTT-calmodulin interaction abrogation. actives 3.6% (n = 190,000). AlphaScreen His-mHTT/GST-CaM binding, luminescence. inhibition, % at 15 µM. AID 1671202. P42858;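 also: 0% = both proteins with DMSO and 100% = one protein alone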
Pf apPOL block = Pf-apPOL DNA polymerase inhibition; AID 1794808; Recombinant Pf-apPOL, molecular beacon fluorescence, 1.5 h; inhibition, % at 10 µM; actives 0.25% (n = 210,000)
Active calls of the source: *; i = inactive; . = no result given. Many of the other results were omitted from the sample, so hits are more common in it than they were. Rule as the data show it: active = inhibition above about 50%; inactive = the rest.

SMILES	mHTT CaM bind	Pf apPOL block
O=C(CCC(=O)N1CC2CCCN2c2ccccc21)NCCN1CCCCCC1 (centres undefined)	41	-5
O=C(c1ccc(F)cc1)N1CCCC2(CC(c3ccccc3)=CO2)C1 (centres undefined)	99*	-6
CCN(CC)c1ccc(/C=C2\N=C(SC)SC2=O)cc1	64*	-5
O=C(Nc1ccccc1)N1CCc2[nH]cnc2C1c1ccncc1 (centres undefined)	1	1
CN1CCC(CNC(=O)C(C)(C)C)CC1	0	-8
CCCCN(CCCC)S(=O)(=O)c1ccc2oc(C(=O)NCc3ccco3)c(C)c2c1	20	-12
CCN(CC)CCC(c1ccc(N(C)C)cc1)c1c(OC)cc(OC)c2c1OC(=O)CC2c1ccc(OC)cc1 (centres undefined)	98*	-9
Cn1c(=O)c2c(-c3ccccc3)n(-c3ccccc3O)cc2n(C)c1=O	9	-1
CC(C)(C)N=C1Nc2ccccc2NC12CCCN(C(=O)c1ccncc1)C2 (centres undefined)	18	16
COc1ccc(Nc2nc(-c3sc(C)nc3C)cs2)cc1	52*	-4
CC(C)NC(=O)c1ccc2ncc3c(=O)n(-c4ccc(Cl)cc4)[nH]c3c2c1	51*	2
CCOC(=O)c1ccc(NC(=O)Cn2nc3c(cc2=O)CN(C(=O)OCC)CC3)cc1	7	-5
COc1cc(C2c3c(-c4ccc(F)cc4)n[nH]c3C(=O)N2c2ccccc2)ccc1O (centres undefined)	78*	-1
CCOc1ccc(C2C(C#N)=C(N)Oc3cc(N)ccc32)cc1 (centres undefined)	12	-4
Cc1ccc2c(C(=O)NCc3ccccc3C)cc(NC(=O)C(C)C)cc2n1	54*	3
CC1=N/C(=C\c2ccc([N+](=O)[O-])cc2)C(=O)N1c1cc(Cl)ccc1Cl	52*	-1
COc1cccc(CN2CCc3c(cc(C(=O)NCc4cccnc4)n3C)C2)c1	9	-5
O=C(OCc1cc(-c2ccc3c(c2)OCCO3)on1)c1cc(-c2ccco2)n[nH]1	69*	67*
Cc1cc(-c2cc(C(=O)O)c3cc(Br)ccc3n2)c(C)s1	2	8
CNC(=O)C1Cc2ccccc2N1C(=O)c1ccc(S(=O)(=O)N2CCOCC2)cc1 (centres undefined)	-2	-9
O=C(CSc1ccc2nnc(-c3ccccn3)n2n1)NCc1ccc2c(c1)OCO2	24	5
Cc1ccc([N+](=O)[O-])cc1NC(=O)c1cccc(C(=O)Nc2cc([N+](=O)[O-])ccc2C)n1	2	67*
COc1cc(C2C(=C(O)c3ccccc3)C(=O)C(=O)N2Cc2cccnc2)ccc1O (centres undefined)	4	46
CCc1csc2nc(C)c(NC(=O)CC3CCCCC3)c(=O)n12	-2	-2
COc1cccc(CNS(=O)(=O)c2ccc3[nH]c(=O)sc3c2)c1	5	4
SMILES	mHTT CaM bind	Pf apPOL block
O=C1OC(c2ccccc2F)=N/C1=C/c1ccc(Cl)cc1Cl	-4	6
O=[N+]([O-])c1ccc(Nc2nc(-c3ccncc3)cs2)cc1	-2	12
CCCCOC(=O)Nc1ccc(OC)cc1[N+](=O)[O-]	26	-14
COC(=O)c1ccc2c(c1)CC(CNC(=O)c1ccccc1C(F)(F)F)O2 (centres undefined)	-6	-2
O=C(CCCn1cccc1)Nc1nc2ccccc2s1	1	-3
COc1cccc2c1C(=O)c1c(O)c3c(c(O)c1C2=O)CC(O)(C(=O)CO)CC3OC1CC(N)C(O)C(C)O1 (centres undefined)	.	i
O=[N+]([O-])c1cc(C=Nc2ccc(Cl)cc2)ccc1Cl	19	2
COc1ccc(C=Nc2ccc(Nc3ccccc3)cc2)cc1O	87*	-57
O=C1c2ccccc2-c2onc3c(N4CCOCC4)cc(Nc4ccc(F)cc4)c1c23	63*	-1
CCCCCCN1C[C@H](n2cc(COC(=O)c3ccccc3)nn2)[C@@H](O)C[C@@H]1c1ccc(Cl)cc1	32	-2
Cc1cc(C)c(C(=O)N2CCC(CC(=O)NCc3ccc4c(c3)OCO4)CC2)[nH]1	7	-6
CCCN1C/C(=C\c2cccc(OC)c2OC)C(=O)/C(=C/c2cccc(OC)c2OC)C1	50*	-2
COc1ccc(-c2[nH]ncc2Oc2ccc(F)cc2)c(O)c1	44	0
COc1ccc(-c2noc(C3CCCN3C(=O)c3cccc(F)c3)n2)cc1 (centres undefined)	2	0
COc1ccc(/C=C2\C(=O)Nc3ccc(Br)cc32)cc1	48	-3
COc1ccc2nc(NC3=NC(c4ccccc4)CC(=O)N3)nc(C)c2c1 (centres undefined)	54*	60*
C=CCC1c2cccc(C(=O)O)c2C(=O)N1c1ccc(OC)cc1 (centres undefined)	-4	-13
Cc1noc(Cc2nnc(-c3ccc(C)c(F)c3)o2)n1	0	-8
NNC(=O)c1nc[nH]c1C(=O)Nc1ccccc1	81*	-7
CCCn1cnc2c(-c3ccc(F)cc3)csc2c1=O	-17	-4
COc1cccc(CNC(=O)CN2CCc3nc(C)n(C)c3C2)c1	18	1
COc1ccc(N2CCN(c3ncc4c(n3)CCN(Cc3ccccc3C)C4)CC2)cc1	10	-2
COc1ccc(-c2coc3cc(OC(=O)c4ccc([N+](=O)[O-])cc4)ccc3c2=O)cc1	0	1
CC1=C/C(=C/c2ccc(-c3ccc(C)cc3)o2)C(=O)O1	85*	-3
CCCN(CCC)S(=O)(=O)c1ccc(C(=O)Nc2nc(-c3ccccn3)cs2)cc1	88*	-7
SMILES	mHTT CaM bind	Pf apPOL block
COc1ccc(CCNS(=O)(=O)c2ccccc2)cc1	-1	0
COc1nn(C)cc1C(=O)Nc1nnc(C2CC(=O)N(c3ccccc3)C2)o1 (centres undefined)	54*	-2
COc1cc(C(CCN2CCCCC2)c2c(OC)cc(OC)c3c(-c4ccccc4)cc(=O)oc23)cc(OC)c1OC (centres undefined)	67*	-16
O=C(CSc1nnc(COc2ccc3c(c2)CCCC3)o1)NCc1ccccc1	0	95*
Cc1c(Cl)cccc1NC(=O)CCN1C(=O)C2C3CCC(C3)C2C1=O (centres undefined)	3	-2
CNC(=S)NNC(=O)CSCCOc1ccccc1	.	-8
O=C(O)C1C2CC3C1C(=O)Oc1ccccc1C1c4sc(=O)[nH]c4SC2C13 (centres undefined)	-3	2
CC(C)C(=O)Nc1ccc(N2CCCCC2)c(Cl)c1	-6	-3
Cc1c(Br)c([N+](=O)[O-])nn1CC(=O)N1CCOCC1	-10	-2
O=C1NC(c2ccc(O)cc2)Nc2sc3c(c21)CCCC3 (centres undefined)	57*	-1
Cc1sc2cc(C(=O)NC3CCCC3)[nH]c2c1CN1CCCC1	-5	-1
CCOc1ccccc1C1CC(c2ccc(F)cc2)Nc2nc(N)nn21 (centres undefined)	72*	-2
Cc1ccc(CNC(=O)c2cc(-c3ccc(Br)s3)nc3ccccc23)o1	96*	-6
O=C(ON=C(Cc1ccccc1)Cc1ccccc1)c1sc2ccccc2c1Cl	.	-1
CC(C)(C)c1cc(C(=O)Nc2cccc(C#N)c2)nc2ccnn12	-9	-4
CCOc1ccc(N2COc3cc4c(cc3C2)OCO4)cc1	8	-14
O=C1NC(=O)c2cc(-c3ccccc3)ccc21	-8	2
O=c1[nH]c2c(s1)C(c1ccc(O)cc1)C1C3CCC(C3)C1S2 (centres undefined)	63*	-5
O=C(c1ccc(-n2cccn2)nn1)N1CCN(C(=O)c2ccco2)CC1	-8	4
O=C1N(Cc2ccccc2)c2ccccc2C1(Cc1ccccc1)c1ccccc1 (centres undefined)	.	0
O=C(Nc1nccs1)c1ccc(NC(=O)c2ccccc2[N+](=O)[O-])cc1	13	-3

Screening results from PubChem.
